Laboratory results published in PubChem BioAssay.
The source made the active and inactive calls.

Experiments:
[1] = system: Plasmodium falciparum Sir2 (PF13_0152, Sir2A); experiment: Plasmodium falciparum Sir2A binding compounds – biochemical, small-molecule microarray, 635 nm fluorescence, primary screen (AID 1098); conditions: fluorescence 635 nm, higher = more signal;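 note: score merges spot fluorescence intensity with its signal-to-noise ratio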
[2] = probe aDKK1 binding to arrayed compounds – biochemical, biotinylated probe, 635/667 nm fluorescence, primary screen (AID 1099); conditions: small-molecule microarray, higher = more signal;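 note: score merges 667nm spot fluorescence with signal to noise across triplicate slides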
[3] = probe aCHRDL2 binding to arrayed compounds – biochemical, biotinylated probe, 635/667 nm fluorescence, primary screen (AID 1100); conditions: small-molecule microarray, higher = more signal
[4] = change in splice reporter luminescence, either direction, cell-based, HEK293, spliceosome inhibition project, primary screen (AID 1101); conditions: HEK293 splicing luciferase reporter, 24 h, higher = more signal, called active from +8 up or from −8 down;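 note: HEK293 cells carrying a splicing-competent luciferase reporter gene; test concentration not given here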
[5] = target: Fibroblast growth factor 10 (Homo sapiens) (UniProt O15520); experiment: compounds binding fibroblast growth factor 10 – biochemical, small-molecule microarray, 635 nm fluorescence, primary screen (AID 1102); conditions: FGF10 binding, fluorescence 635 nm, higher = more signal
[6] = system: glycogen synthase kinase-3 (GSK3A per assay name; protocol says GSK3B); experiment: compounds binding glycogen synthase kinase-3 – biochemical, small-molecule microarray, 635 nm fluorescence, GSK3A, primary screen (AID 1103); conditions: fluorescence 635 nm, higher = more signal; note: the record names both GSK3A and GSK3B
[7] = target: Epidermal growth factor receptor (Homo sapiens) (UniProt P00533); experiment: compounds binding epidermal growth factor receptor – biochemical, small-molecule microarray, 635 nm fluorescence, primary screen (AID 1104); conditions: EGFR binding, higher = more signal;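 note: score merges 667 nm emission intensity with spot signal to noise over triplicate slides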
[8] = target: Follistatin-related protein 3 (Homo sapiens) (UniProt O95633); experiment: compounds binding follistatin-related protein 3 – biochemical, small-molecule microarray, 635 nm fluorescence, primary screen (AID 1105); conditions: FSTL3 binding, higher = more signal;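 note: score merges emission near 667 nm and signal to noise per printed spot across three slides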
[9] = target: Dickkopf-related protein 1 (Homo sapiens) (UniProt O94907); experiment: small molecules binding DKK1 protein – biochemical, small-molecule microarray, 635 nm fluorescence scan, primary screen (AID 1106); conditions: higher = more signal;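 note: score merges emission near 667 nm with signal to noise over three replicate slides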
[10] = system: Inhibin beta A chain (activin A); experiment: small molecules binding activin A – biochemical, small-molecule microarray, 635 nm fluorescence scan, primary screen (AID 1107); conditions: INHBA, higher = more signal;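 note: mouse activin A protein probed at 4.33 µg/mL on printed slides; score merges bound-protein fluorescence near 667 nm with spot signal-to-noise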
[11] = system: Human papillomavirus type 1a protein E7 (residues 44-93); experiment: small molecules binding HPV E7 44-93 – biochemical, small-molecule microarray, residues 44-93, 635 nm fluorescence, primary screen (AID 1108); conditions: fluorescence 635 nm, higher = more signal;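 note: E7 fragment applied at 1 µg/mL in TBST for 1 h at 4 C; score combines spot fluorescence with its signal to noise ratio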
[12] = hepatitis C replication reporter changes, two-sided – Huh7 cells, luciferase reporter, HCV replication inhibitor project, primary screen (AID 1109); conditions: Huh7 HCV replicon luciferase reporter, 48 h; higher = more signal;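 note: huh7 hepatoma cells harbouring a luciferase neomycin HCV replicon reporter; luciferase luminescence as measure of HCV replicon replication; test concentration not given here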
[13] = target: Left-right determination factor 2 (Homo sapiens) (UniProt O00292); experiment: small molecules binding LEFTY2 protein – biochemical, small-molecule microarray, 635 nm fluorescence scan, primary screen (AID 1110); conditions: higher = more signal
[14] = target: Calmodulin-1 (Homo sapiens) (UniProt P0DP23); experiment: small molecules binding calmodulin-1 with EGTA – biochemical, small-molecule microarray, Cy5-labelled CALM1, profiling panel (AID 1111); conditions: Cy5-CALM1 binding fluorescence, higher = more signal;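 note: labelled calmodulin applied in Tris saline Tween buffer holding calcium plus EGTA and DTT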
[15] = target: Calmodulin-1 (Homo sapiens) (UniProt P0DP23); experiment: small molecules binding Ca-loaded calmodulin-1 – biochemical, small-molecule microarray, Cy5-labelled CALM1, plus calcium, artefact control for SMM control-protein annotation, profiling panel (AID 1112); conditions: Cy5-CALM1 binding fluorescence, higher = more signal;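 note: score merges spot fluorescence with signal to noise from triplicate slides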
[16] = probe aWnt5a binding to arrayed compounds – biochemical, biotinylated probe, 635/667 nm fluorescence, primary screen (AID 1113); conditions: small-molecule microarray, higher = more signal;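 note: score merges 667 nm fluorescence intensity with signal-to-noise per printed feature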
[17] = probe aShh binding to arrayed compounds – biochemical, biotinylated probe, 635/667 nm fluorescence, primary screen (AID 1114); conditions: small-molecule microarray, higher = more signal;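 note: probe is biotin-labelled aShh protein from a stem cell growth factor screen; measures binding of labelled protein to compounds printed on the slide; score merges feature fluorescence at 667 nm with signal-to-noise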
[18] = probe aNog binding to arrayed compounds – biochemical, biotinylated probe, 635/667 nm fluorescence, primary screen (AID 1115); conditions: small-molecule microarray, higher = more signal;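 note: probe is biotinylated aNog protein used at 0.15 µg/mL for 1 h at 4 C; z-score combines 667 nm fluorescence of each spot with its signal to noise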
[19] = target: Torsin-1A-interacting protein 1 (Homo sapiens) (UniProt Q5JTV8); experiment: compound microarray binding of lysate hLAP1 – cell lysate, small-molecule microarray, COS7 lysate, 635/667 nm fluorescence, primary screen (AID 1116); conditions: 635 nm fluorescence, higher = more signal
[20] = target: Alpha-bungarotoxin (Bungarus multicinctus) (UniProt P60615); experiment: compounds binding labelled alpha-BTX control protein – biochemical, small-molecule microarray, Alexa647 label, 635/667 nm fluorescence, artefact control for SMM control protein annotation, profiling panel (AID 1117); conditions: alpha-BTX-A647 binding fluorescence, higher = more signal
Chain of Alpha-bungarotoxin (Bungarus multicinctus) (P60615 whole entry, looked up): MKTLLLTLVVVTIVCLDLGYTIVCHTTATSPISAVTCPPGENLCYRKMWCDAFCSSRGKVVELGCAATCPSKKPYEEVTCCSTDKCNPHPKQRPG

Chain of Epidermal growth factor receptor (Homo sapiens) (P00533 whole entry, looked up): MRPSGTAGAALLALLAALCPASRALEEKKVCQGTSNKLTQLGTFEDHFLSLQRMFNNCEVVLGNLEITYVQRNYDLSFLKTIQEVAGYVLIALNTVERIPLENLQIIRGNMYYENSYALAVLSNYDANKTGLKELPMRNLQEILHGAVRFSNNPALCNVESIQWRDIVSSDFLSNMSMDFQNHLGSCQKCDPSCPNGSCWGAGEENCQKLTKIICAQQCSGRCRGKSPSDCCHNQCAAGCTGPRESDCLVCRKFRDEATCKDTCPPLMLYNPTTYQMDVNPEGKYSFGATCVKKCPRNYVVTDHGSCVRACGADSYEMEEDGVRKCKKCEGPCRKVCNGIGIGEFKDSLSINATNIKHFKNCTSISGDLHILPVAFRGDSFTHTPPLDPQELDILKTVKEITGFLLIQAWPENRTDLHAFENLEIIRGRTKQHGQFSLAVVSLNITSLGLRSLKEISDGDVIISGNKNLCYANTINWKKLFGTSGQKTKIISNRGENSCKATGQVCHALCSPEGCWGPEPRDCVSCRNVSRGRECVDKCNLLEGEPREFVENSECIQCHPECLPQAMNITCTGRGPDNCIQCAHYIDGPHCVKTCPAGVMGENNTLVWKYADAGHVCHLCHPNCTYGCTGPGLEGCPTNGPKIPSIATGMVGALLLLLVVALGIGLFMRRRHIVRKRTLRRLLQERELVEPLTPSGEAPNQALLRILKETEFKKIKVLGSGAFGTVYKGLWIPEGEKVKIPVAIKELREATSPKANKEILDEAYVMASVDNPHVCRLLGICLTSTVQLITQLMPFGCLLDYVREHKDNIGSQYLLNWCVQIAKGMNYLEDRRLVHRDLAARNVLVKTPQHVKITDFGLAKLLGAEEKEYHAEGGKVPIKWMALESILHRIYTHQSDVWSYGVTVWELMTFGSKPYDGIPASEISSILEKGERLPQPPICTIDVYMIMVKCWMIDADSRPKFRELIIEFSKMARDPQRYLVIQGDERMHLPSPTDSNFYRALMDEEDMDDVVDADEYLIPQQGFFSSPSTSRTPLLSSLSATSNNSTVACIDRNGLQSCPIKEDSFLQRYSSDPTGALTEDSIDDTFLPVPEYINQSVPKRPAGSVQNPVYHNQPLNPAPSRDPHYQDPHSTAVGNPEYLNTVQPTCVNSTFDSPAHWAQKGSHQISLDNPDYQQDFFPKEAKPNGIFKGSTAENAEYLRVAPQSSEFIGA
Chain of Dickkopf-related protein 1 (Homo sapiens) (O94907 whole entry, looked up): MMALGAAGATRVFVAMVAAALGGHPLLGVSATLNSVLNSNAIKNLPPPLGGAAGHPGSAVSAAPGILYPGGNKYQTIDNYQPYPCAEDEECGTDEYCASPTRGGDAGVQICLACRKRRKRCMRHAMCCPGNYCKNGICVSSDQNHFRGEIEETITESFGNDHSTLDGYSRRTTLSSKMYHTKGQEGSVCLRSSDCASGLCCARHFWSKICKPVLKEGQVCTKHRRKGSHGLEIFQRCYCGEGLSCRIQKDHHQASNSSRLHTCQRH
Chain of Torsin-1A-interacting protein 1 (Homo sapiens) (Q5JTV8 whole entry, looked up): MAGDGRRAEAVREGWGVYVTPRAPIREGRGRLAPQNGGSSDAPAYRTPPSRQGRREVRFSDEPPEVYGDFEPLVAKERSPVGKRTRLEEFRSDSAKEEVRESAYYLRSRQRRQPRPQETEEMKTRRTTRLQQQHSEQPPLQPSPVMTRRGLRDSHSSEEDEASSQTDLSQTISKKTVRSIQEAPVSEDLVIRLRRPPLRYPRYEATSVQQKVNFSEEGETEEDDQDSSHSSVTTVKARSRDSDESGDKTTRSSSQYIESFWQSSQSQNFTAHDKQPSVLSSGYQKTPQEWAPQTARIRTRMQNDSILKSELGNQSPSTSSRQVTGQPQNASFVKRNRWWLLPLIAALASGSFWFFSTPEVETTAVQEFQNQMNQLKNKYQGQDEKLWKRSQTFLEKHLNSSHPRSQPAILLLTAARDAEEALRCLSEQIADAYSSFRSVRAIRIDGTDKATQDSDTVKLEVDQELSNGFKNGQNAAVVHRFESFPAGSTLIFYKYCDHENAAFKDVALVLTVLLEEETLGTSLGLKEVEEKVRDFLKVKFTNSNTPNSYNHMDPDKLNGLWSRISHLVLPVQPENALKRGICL
Chain of Left-right determination factor 2 (Homo sapiens) (O00292 whole entry, looked up): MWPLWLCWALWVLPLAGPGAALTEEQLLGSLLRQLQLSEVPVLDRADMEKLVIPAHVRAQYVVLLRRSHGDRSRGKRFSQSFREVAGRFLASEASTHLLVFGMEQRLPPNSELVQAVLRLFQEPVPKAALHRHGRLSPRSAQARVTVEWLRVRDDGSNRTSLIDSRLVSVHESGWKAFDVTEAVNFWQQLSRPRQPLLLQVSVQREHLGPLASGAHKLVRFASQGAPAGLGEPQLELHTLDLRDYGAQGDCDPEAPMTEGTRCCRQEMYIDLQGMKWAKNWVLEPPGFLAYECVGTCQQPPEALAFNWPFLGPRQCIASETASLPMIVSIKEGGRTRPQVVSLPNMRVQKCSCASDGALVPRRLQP
Chain of Fibroblast growth factor 10 (Homo sapiens) (O15520 whole entry, looked up): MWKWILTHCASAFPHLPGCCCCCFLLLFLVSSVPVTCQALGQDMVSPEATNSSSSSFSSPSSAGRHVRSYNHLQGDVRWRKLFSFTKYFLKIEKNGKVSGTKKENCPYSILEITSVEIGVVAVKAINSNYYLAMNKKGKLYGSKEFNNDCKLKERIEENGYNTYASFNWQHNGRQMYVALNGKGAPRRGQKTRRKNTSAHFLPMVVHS
Chain of Follistatin-related protein 3 (Homo sapiens) (O95633 whole entry, looked up): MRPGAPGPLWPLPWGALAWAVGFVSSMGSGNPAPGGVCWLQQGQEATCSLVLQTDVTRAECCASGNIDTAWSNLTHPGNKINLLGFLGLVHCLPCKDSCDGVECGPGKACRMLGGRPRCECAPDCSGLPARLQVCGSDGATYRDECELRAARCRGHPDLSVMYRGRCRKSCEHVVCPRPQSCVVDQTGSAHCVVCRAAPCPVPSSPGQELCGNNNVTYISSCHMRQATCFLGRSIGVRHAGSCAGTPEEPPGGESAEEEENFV

SMILES	composite z-score [1]	composite z-score [2]	composite z-score [3]	z-score [4]	composite z-score [5]	composite z-score [6]	composite z-score [7]	composite z-score [8]	composite z-score [9]	composite z-score [10]	composite z-score [11]	z-score [12]	composite z-score [13]	composite z-score [14]	composite z-score [15]	composite z-score [16]	composite z-score [17]	composite z-score [18]	composite z-score [19]	composite z-score [20]
CC(C)(C)OC(=O)CC[C@]1(C(=O)N2CCCCC2)N=C(c2ccc(OCCCO)cc2)O[C@H]1c1ccccc1	1.73	0.464	0.56	-0.767 (inactive)	1.2	1.29	0.494	1.37	0.691	0.556	1.37	-1.66	0.538	1.68	-0.0194	0.0919	-0.138	0.248	1.89	2.02
CCCCCCc1nc(C2CC2)c(C)c2c1[Si](C(C)C)(C(C)C)OC2	-0.192	-0.124	0.109	-3.06 (inactive)	-0.391	-0.562	0.138	-0.127	0.438	1.54	-0.497	0.127	-0.127	-0.682	-0.111	-0.124	-0.0146	-0.353	-0.147	0.342
C=CCNC(=O)[C@H]1[C@@H]2C(=O)O[C@@H](c3ccccc3)[C@@H](c3ccccc3)N2[C@@H](c2ccc(O)cc2)[C@]12C(=O)Nc1ccc(C#CCNC(N)=O)cc12	1.5	0.24	0.262	-0.335 (inactive)	-0.327	-0.304	-0.856	-1.03	-0.351	0.323	0.0632	0.567	-0.84	-0.439	-0.0701	-0.161	-0.467	0.0863	0.239	0.543
C[C@H]1COC(=O)[C@H](Cc2ccccc2)NC(=O)[C@@H](C)COC(=O)[C@H](Cc2ccccc2)NC1=O	0.692	-0.165	-0.563	-1.67 (inactive)	0.632	0.847	0.485	0.897	1.11	-0.687	0.844	-0.0223	0.597	0.359	-0.589	-0.236	0.0711	-0.0026	1	0.856
Cc1ccc(S[C@]2(C(=O)NC3CC3)CC(=O)N(Cc3cc(C(F)(F)F)cc(C(F)(F)F)c3)[C@@H]2c2ccc(CO)cc2)cc1	0.259	-0.212	0.0275	0.434 (inactive)	0.295	0.57	0.196	0.811	0.245	0.709	0.892	-1.17	0.267	-0.125	-0.493	-0.175	-0.174	-0.491	-0.0118	0.296
